In PubChem BioAssay:
Active and inactive are the calls of the source.

How the values were obtained:
[1] = tested on: Human papillomavirus type 1a protein E7 (residues 44-93); assay: small molecules binding HPV E7 44-93 – biochemical, small-molecule microarray, residues 44-93, 635 nm fluorescence, primary screen (AID 1108); settings: fluorescence 635 nm, higher = more signal;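 note: E7 fragment applied at 1 µg/mL in TBST for 1 h at 4 C; score combines spot fluorescence with its signal to noise ratio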
[2] = hepatitis C replication reporter changes, two-sided – Huh7 cells, luciferase reporter, HCV replication inhibitor project, primary screen (AID 1109); settings: Huh7 HCV replicon luciferase reporter, 48 h; higher = more signal;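 note: huh7 hepatoma cells harbouring a luciferase neomycin HCV replicon reporter; luciferase luminescence as measure of HCV replicon replication; test concentration not given here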
[3] = target: Left-right determination factor 2 (Homo sapiens) (UniProt O00292); assay: small molecules binding LEFTY2 protein – biochemical, small-molecule microarray, 635 nm fluorescence scan, primary screen (AID 1110); settings: higher = more signal
Sequence of Left-right determination factor 2 (Homo sapiens) (O00292 whole entry, looked up): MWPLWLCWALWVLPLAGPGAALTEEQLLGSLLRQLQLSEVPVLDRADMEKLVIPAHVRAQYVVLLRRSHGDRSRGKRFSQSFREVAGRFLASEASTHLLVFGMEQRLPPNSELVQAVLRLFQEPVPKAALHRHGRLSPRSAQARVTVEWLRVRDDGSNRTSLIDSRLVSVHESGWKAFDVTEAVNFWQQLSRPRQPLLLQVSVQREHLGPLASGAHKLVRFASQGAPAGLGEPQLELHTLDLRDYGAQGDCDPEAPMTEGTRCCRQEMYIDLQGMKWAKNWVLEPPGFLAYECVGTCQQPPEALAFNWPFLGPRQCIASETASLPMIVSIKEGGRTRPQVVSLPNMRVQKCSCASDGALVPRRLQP

[4] = target: Calmodulin-1 (Homo sapiens) (UniProt P0DP23); assay: small molecules binding calmodulin-1 with EGTA – biochemical, small-molecule microarray, Cy5-labelled CALM1, profiling panel (AID 1111); settings: Cy5-CALM1 binding fluorescence, higher = more signal;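 note: labelled calmodulin applied in Tris saline Tween buffer holding calcium plus EGTA and DTT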
[5] = target: Calmodulin-1 (Homo sapiens) (UniProt P0DP23); assay: small molecules binding Ca-loaded calmodulin-1 – biochemical, small-molecule microarray, Cy5-labelled CALM1, plus calcium, artefact control for SMM control-protein annotation, profiling panel (AID 1112); settings: Cy5-CALM1 binding fluorescence, higher = more signal;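 note: score merges spot fluorescence with signal to noise from triplicate slides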
[6] = probe aWnt5a binding to arrayed compounds – biochemical, biotinylated probe, 635/667 nm fluorescence, primary screen (AID 1113); settings: small-molecule microarray, higher = more signal;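 note: score merges 667 nm fluorescence intensity with signal-to-noise per printed feature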
[7] = probe aShh binding to arrayed compounds – biochemical, biotinylated probe, 635/667 nm fluorescence, primary screen (AID 1114); settings: small-molecule microarray, higher = more signal;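 note: probe is biotin-labelled aShh protein from a stem cell growth factor screen; measures binding of labelled protein to compounds printed on the slide; score merges feature fluorescence at 667 nm with signal-to-noise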
[8] = probe aNog binding to arrayed compounds – biochemical, biotinylated probe, 635/667 nm fluorescence, primary screen (AID 1115); settings: small-molecule microarray, higher = more signal;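 note: probe is biotinylated aNog protein used at 0.15 µg/mL for 1 h at 4 C; z-score combines 667 nm fluorescence of each spot with its signal to noise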
[9] = target: Torsin-1A-interacting protein 1 (Homo sapiens) (UniProt Q5JTV8); assay: compound microarray binding of lysate hLAP1 – cell lysate, small-molecule microarray, COS7 lysate, 635/667 nm fluorescence, primary screen (AID 1116); settings: 635 nm fluorescence, higher = more signal
Sequence of Torsin-1A-interacting protein 1 (Homo sapiens) (Q5JTV8 whole entry, looked up): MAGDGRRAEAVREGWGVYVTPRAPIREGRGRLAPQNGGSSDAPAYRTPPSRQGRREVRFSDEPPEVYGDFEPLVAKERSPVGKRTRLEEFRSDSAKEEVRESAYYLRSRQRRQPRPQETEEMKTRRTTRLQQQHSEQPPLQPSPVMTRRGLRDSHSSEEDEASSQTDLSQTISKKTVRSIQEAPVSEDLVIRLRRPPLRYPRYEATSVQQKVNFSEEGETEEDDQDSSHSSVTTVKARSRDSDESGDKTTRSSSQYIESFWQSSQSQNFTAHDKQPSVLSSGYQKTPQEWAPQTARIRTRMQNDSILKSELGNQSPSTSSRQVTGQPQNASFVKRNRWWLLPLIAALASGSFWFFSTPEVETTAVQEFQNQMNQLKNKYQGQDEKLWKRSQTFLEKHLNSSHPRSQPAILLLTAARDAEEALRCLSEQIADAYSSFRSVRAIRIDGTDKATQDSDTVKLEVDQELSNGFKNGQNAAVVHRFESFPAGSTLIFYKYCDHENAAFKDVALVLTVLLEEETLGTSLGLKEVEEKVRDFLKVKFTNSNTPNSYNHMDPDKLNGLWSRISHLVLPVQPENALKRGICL

[10] = target: Alpha-bungarotoxin (Bungarus multicinctus) (UniProt P60615); assay: compounds binding labelled alpha-BTX control protein – biochemical, small-molecule microarray, Alexa647 label, 635/667 nm fluorescence, artefact control for SMM control protein annotation, profiling panel (AID 1117); settings: alpha-BTX-A647 binding fluorescence, higher = more signal
Sequence of Alpha-bungarotoxin (Bungarus multicinctus) (P60615 whole entry, looked up): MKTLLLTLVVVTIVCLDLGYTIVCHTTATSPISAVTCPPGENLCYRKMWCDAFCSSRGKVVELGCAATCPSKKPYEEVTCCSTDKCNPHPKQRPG

[11] = target: Albumin (Bos taurus) (UniProt P02769); assay: compounds binding labelled BSA control protein – biochemical, small-molecule microarray, Alexa647 label, 635/667 nm fluorescence, artefact control for SMM control protein annotation, profiling panel (AID 1118); settings: BSA-A647 binding, fluorescence 635 nm, higher = more signal;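 note: score merges 667 nm emission intensity and signal-to-noise per printed compound spot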
Sequence of Albumin (Bos taurus) (P02769 whole entry, looked up): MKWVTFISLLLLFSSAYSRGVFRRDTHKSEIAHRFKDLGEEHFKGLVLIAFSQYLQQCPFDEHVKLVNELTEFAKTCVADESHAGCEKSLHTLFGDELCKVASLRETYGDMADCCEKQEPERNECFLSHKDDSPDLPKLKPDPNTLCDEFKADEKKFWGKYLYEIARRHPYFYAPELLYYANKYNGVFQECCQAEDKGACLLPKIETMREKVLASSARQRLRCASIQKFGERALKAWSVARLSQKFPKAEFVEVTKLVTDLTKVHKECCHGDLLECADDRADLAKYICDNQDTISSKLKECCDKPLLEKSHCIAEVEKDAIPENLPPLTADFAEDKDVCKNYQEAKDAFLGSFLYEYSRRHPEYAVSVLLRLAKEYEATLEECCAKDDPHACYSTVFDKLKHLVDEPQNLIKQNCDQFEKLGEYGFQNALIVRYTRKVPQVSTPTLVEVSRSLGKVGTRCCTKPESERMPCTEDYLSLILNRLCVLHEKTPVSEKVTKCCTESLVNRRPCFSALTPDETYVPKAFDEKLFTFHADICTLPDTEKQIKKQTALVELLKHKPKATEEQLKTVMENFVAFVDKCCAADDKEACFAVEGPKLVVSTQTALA

[12] = probe aXIP binding to arrayed compounds – biochemical, NeuroSMM set, 635/667 nm fluorescence, primary screen (AID 1119); settings: small-molecule microarray, higher = more signal, called active from +8 up or from −8 down;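 note: probe is the protein aXip251-270 applied at 1 µg/mL to compound-printed slides; binding of probe to printed compounds measured as 667 nm fluorescence plus signal to noise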
[13] = probe aNOTCH3 binding on compound microarray – biochemical, small-molecule microarray, 635/667 nm fluorescence, primary screen (AID 1120); settings: higher = more signal;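 note: probe is a biotin-tagged antibody raised against NOTCH3 rather than NOTCH3 protein; score merges spot fluorescence near 667 nm with spot signal to noise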
[14] = probe aNOTCH2 binding on compound microarray – biochemical, small-molecule microarray, 635/667 nm fluorescence, primary screen (AID 1121); settings: higher = more signal;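 note: score merges feature fluorescence read at 667 nm with its signal to noise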
[15] = target: Carbonic anhydrase 2 (Homo sapiens) (UniProt P00918); assay: compounds binding carbonic anhydrase 2 – biochemical, small-molecule microarray, Alexa647-labelled CAII, profiling panel (AID 1122); settings: CAII-A647 binding fluorescence, higher = more signal
[16] = COS7 lysate on small-molecule microarray, probe aHis, 635 nm (AID 1123); settings: COS7 cell lysate, fluorescence, higher = more signal;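 note: z-score combines 667nm fluorescence intensity with signal-to-noise per printed compound spot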
[17] = probe aLAP1 signal on lysate-treated microarray – cell lysate, small-molecule microarray, COS7 lysate, primary screen (AID 1124); settings: probe aLAP1, fluorescence, higher = more signal;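 note: lysate comes from COS7 cells expressing LAP1 and is applied at 0.3 µg/mL; score merges spot fluorescence near 667 nm with signal-to-noise over triplicate slides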
[18] = tested on: Sam68 (KHDRBS1); assay: compounds binding KHDRBS1 protein – biochemical, small-molecule microarray, 635 nm fluorescence, primary screen (AID 1125); settings: higher = more signal;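 note: score merges 667 nm channel intensity with signal to noise over triplicate slides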
[19] = tested on: Chordin-like protein 2 (CHRDL2); assay: compounds binding chordin-like 2 – biochemical, small-molecule microarray, 635 nm fluorescence, primary screen (AID 1126); settings: fluorescence 635 nm, higher = more signal;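 note: printed compound slides probed with Chrdl2 protein at 4 µg/mL for 1 h at 4 C; score merges 667 nm emission intensity with signal to noise over three replicate slides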
[20] = target: Concanavalin-A (Canavalia ensiformis) (UniProt P02866); assay: compounds binding concanavalin A lectin – biochemical, small-molecule microarray, Alexa647 label, 635 nm, artefact control for SMM control protein annotation, primary screen (AID 1127); settings: ConA-A647 binding fluorescence, higher = more signal;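 note: z combines 667 nm emission intensity with signal-to-noise across three replicate slides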
Sequence of Concanavalin-A (Canavalia ensiformis) (P02866 whole entry, looked up): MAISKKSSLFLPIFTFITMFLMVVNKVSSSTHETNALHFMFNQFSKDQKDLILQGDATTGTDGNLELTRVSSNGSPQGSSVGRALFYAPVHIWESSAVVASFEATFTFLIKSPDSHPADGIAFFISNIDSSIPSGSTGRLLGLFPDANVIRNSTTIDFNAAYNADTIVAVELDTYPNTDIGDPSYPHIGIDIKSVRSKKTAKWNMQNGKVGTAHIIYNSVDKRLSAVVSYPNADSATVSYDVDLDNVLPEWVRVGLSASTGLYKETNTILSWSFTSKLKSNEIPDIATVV

Compound	composite z-score [1]	z-score [2]	composite z-score [3]	composite z-score [4]	composite z-score [5]	composite z-score [6]	composite z-score [7]	composite z-score [8]	composite z-score [9]	composite z-score [10]	composite z-score [11]	composite Z-score [12]	composite z-score [13]	composite z-score [14]	composite z-score [15]	composite z-score [16]	composite z-score [17]	composite z-score [18]	composite z-score [19]	composite z-score [20]
COc1ccc(O[C@H]2C=C[C@@H](c3ccccc3)O[C@@H]2CON=CC[C@@H]2C=C[C@H](OC(C)=O)[C@@H](COC(C)=O)O2)cc1	-0.332	-0.821	0.425	-0.169	-0.282	-0.145	-0.221	-0.083	0.28	-0.0924	0.779	0.112 (inactive)	0.0893	-0.145	-0.198	-0.478	0.221	-0.176	0.366	0.543
CCOC(=O)[C@H](Cc1ccccc1)NC(=O)CCC1CC(OC(=O)NCc2cccc3ccccc23)CC2(CCCC(COC(=O)NCCC(C)C)O2)O1 (stereo not given in full)	-2.01	-0.134	0.215	0.56	-0.29	-0.13	0.0141	-0.372	-0.0831	1.09	0.793	0.142 (inactive)	-0.0956	-0.133	0.742	0.426	0.23	-1.08	-0.0587	0.653
CC(C)C[C@H](NC(=O)CCC1CC(OC(=O)NCc2cccc3ccccc23)CC2(CCCC(COC(=O)NCc3ccccc3)O2)O1)C(=O)NCC(c1ccccc1)c1ccccc1 (stereo not given in full)	1.28	-1.27	0.913	0.0799	-0.202	-0.0825	0.0611	-0.0863	0.508	-0.157	0.163	-0.0662 (inactive)	0.0876	-0.234	0.404	0.743	1.09	1.31	0.546	0.347
O=C(C=Cc1ccc2c(c1)OCO2)c1ccc(F)cc1	-0.9	2.84	0.976	-0.481	-1.41	-0.0455	0.297	-0.126	0.569	0.444	-0.744	-0.188 (inactive)	0.278	-0.0811	-0.236	-0.542	0.134	-0.21	1.31	0.108
C=CC[C@@H]1C=C[C@H](ON=C[C@@H](C)[C@H](OCc2ccccc2)C(C)C)[C@@H](CO)O1	0.0248	-2.12	-0.0977	-1.07	-0.0781	-0.101	-0.186	-0.4	-0.159	-0.901	0.744	-0.315 (inactive)	-0.276	-0.221	-0.115	0.502	0.103	0.0186	0.157	-0.817
CO[C@@H]1COC(=O)[C@H](CCSC)NC(=O)CC=C[C@@H](C)COC(=O)[C@H](C)NC(=O)CC=C[C@H]1C	0.677	-0.62	1.19	-0.886	-1.04	-0.0179	-0.221	-0.0604	-0.185	-0.155	-1.04	0.327 (inactive)	0.187	-0.0907	-0.0169	-0.395	0.36	1.28	1.15	-0.19
O=C1[C@H]2[C@H]3[C@H](O)[C@H](O)CC(=NOCc4ccccc4)[C@@H]3CC[C@H]2C(=O)N1Cc1ccc2c(c1)OCO2	0.0666	-0.276	0.517	-0.206	-0.211	-0.091	-0.154	-0.23	0.366	0.576	0.0462	0.0289 (inactive)	0.0306	-0.0131	0.618	-0.0974	-0.0389	-0.0391	0.124	-0.0139
CCCNC(=O)OC[C@H]1O[C@H](CCON=C(C)CCN2CCCc3nc(C)c(C)cc32)C=C[C@@H]1Oc1ccc(OC)cc1	0.652	-2.36	0.425	0.65	0.241	-0.119	0.0952	0.358	0.186	0.782	0.727	0.475 (inactive)	0.0894	-0.0846	0.147	1.21	0.0156	1.29	0.0783	0.925
CCOC(=O)[C@H](CC(C)C)NC(=O)CCC1CC(OC(=O)NCc2cccc3ccccc23)CC2(CCCC(COC(=O)NCCOC)O2)O1 (stereo not given in full)	1.34	0.339	0.629	-0.24	-0.418	-0.116	-0.128	-0.0653	0.481	0.0702	0.222	-0.166 (inactive)	0.0306	-0.0195	0.431	1.02	-0.0557	1.29	0.156	0.782
CCOC(=O)CCN1C(=O)[C@H]2[C@H]3[C@H](O)[C@H](O)CC(=NOCc4ccccc4)[C@H]3CC[C@H]2C1=O	-0.207	0.676	0.389	-0.205	-0.329	-0.174	-0.0977	-0.0312	0.0908	0.857	-0.271	0.119 (inactive)	0.191	-0.0467	-0.19	0.343	-0.27	0.152	0.578	-0.477
COC(=O)[C@@H]1CC[C@H](C)[C@@H](c2ccc(C)cc2)N1C(=O)c1ccc(C=NOCC[C@@H]2C=C[C@H](OC(C)=O)[C@@H](COC(C)=O)O2)cc1	0.875	-0.852	0.465	-0.0548	-0.141	-0.0778	-0.0553	-0.37	1.41	0.646	-0.129	-0.2 (inactive)	0.088	-0.1	-0.0127	0.148	-0.552	0.926	0.772	0.658
